Assay outcomes: PubChem BioAssay, National Center for Advancing Translational Sciences (NCATS)
CXXC DNA block: MLL CXXC-DNA interaction inhibition; MLL-CXXC / FITC-HOXA9 DNA fluorescence polarization; Potency, µM (series often up to 115 µM), inactives show at the top dose activity change, negative = inhibition, actives largely listed as inhibitors; 0.037% of 290,000 active; Q03164; active = well fitted inhibition curve with a large enough effect in the polarisation, with a control signal flat, not every such curve was filed as active; inconclusive = small, poorly fitted or top-dose-only effect, or effect the other way, or a change in a side signal; inactive = no such curve, though single readings can be large or run the other way; the % refers to the polarisation; also: potency is read from the fitted curve at half-maximal effect
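Purified MLL-CXXC (added from a 7 uM solution) was preincubated 5 min at ambient with pinned compounds in 50 mM Tris-HCl pH 7.5, 50 mM NaCl, 1 mM DTT, 0.05% BSA. Fluorescein-labeled HOX-A9 DNA (50 nM solution) followed, 30 min, then polarization read.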
Menin MLL FP FL: menin-MLL binding inhibition, fluorescein peptide | FP activity change, % at 61.4 µM | 290,000 tested, under 10 active | AID 1766 | Fluorescence polarization, fluorescein-MLL peptide displacement from menin; active = well fitted curve in the direction sought with a large enough effect in the polarisation, not every such curve was filed as active; inconclusive = small, poorly fitted or top-dose-only effect, or effect the other way, or a change in a side signal; inactive = no such curve, though single readings can be large or run the other way; the % refers to the polarisation; also: % of control where 0% means no effect
GLS inhibitor: blocks human kidney-isoform glutaminase activity. O94925. GLS enzymatic activity, qHTS titration. Potency, µM (highest dose often 45.5 µM), for inactives: at the highest dose activity change, negative = inhibition, actives largely listed as inhibitors. 0.21% of 410,000 active. AID 624170; active = well fitted inhibition curve with a large enough effect; inconclusive = small, poorly fitted or top-dose-only effect, or another doubt; inactive = no such curve, though single readings can be large or run the other way; also: potency is read from the fitted curve at half-maximal effect; % is scaled to controls: 0 for no effect and ±100 for the full control effect
Target sequence (O94925 whole entry, looked up, canonical isoform): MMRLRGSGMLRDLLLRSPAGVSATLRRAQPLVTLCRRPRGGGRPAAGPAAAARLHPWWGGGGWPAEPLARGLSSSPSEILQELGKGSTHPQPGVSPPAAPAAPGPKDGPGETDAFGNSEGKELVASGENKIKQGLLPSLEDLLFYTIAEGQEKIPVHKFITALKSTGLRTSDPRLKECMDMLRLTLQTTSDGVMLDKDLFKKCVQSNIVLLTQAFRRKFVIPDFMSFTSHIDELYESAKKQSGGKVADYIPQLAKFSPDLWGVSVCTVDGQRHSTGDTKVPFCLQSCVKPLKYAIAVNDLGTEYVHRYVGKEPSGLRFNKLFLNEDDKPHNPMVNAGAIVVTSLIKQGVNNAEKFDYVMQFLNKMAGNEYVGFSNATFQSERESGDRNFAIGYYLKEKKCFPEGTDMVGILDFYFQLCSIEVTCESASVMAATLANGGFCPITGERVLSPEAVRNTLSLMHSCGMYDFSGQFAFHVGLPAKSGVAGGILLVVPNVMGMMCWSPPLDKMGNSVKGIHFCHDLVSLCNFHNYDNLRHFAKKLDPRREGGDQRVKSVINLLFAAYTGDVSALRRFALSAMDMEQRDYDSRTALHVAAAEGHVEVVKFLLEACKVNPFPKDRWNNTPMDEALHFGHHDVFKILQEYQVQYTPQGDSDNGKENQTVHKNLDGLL
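hKGA in 45 mM KH2PO4 (pH 8.2), 0.02% Tween-20 with compound, then 1mM L-Glutamine (stock as added) plus glutamate oxidase/HRP/Amplex red coupling mix. Fluorescence read initially and after 30 min at RT; signal change reflects glutamate formation.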
CtBP-E1A blk: inhibitors of CtBP/E1A interaction | 0.49% of 340,000 active | activity change, % (test concentration not listed) | AlphaScreen GST-E1A/His-CtBP binding, 1536-well; active compounds read low; also: % is scaled to controls: 0 for no effect and ±100 for the full control effect
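AlphaScreen with 125 nM GST-E1A and 125 nM His-CtBP (5X stocks) in Tris pH 8.0, 300 mM NaCl, BSA, Tween 20, TCEP. Compounds preincubated 2 h at 37 deg C, then glutathione donor/nickel acceptor beads added for 1 h at 37 deg C in dark.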
Six1-Eya2 blk: Six1/Eya2 interaction inhibition | 0.56% of 360,000 active | AlphaScreen GST-Six1/His-Eya2 binding, biochemical; active compounds read low | Q15475+O00167 | activity change, % (test concentration not listed); also: % is scaled to controls: 0 for no effect and ±100 for the full control effect
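Compounds are tested against tagged Six1 and Eya2 proteins bridged by glutathione donor and nickel acceptor beads; after a one-hour incubation at 37 °C without light, AlphaScreen emission is recorded.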
Menin MLL FP TR: inhibitors of human menin-MLL interaction, mutant MLL peptide. O00255. Menin + Texas Red MLL mutant peptide, fluorescence polarization. Potency, µM (doses to about 61.6 µM), for inactives: at the top dose FP activity change, negative = inhibition, hits mostly inhibitors. 0.23% of 270,000 active. AID 1768; active = well fitted inhibition curve with a large enough effect in the polarisation, with a control signal flat, not every such curve was filed as active; inconclusive = small, poorly fitted or top-dose-only effect, or effect the other way, or a change in a side signal; inactive = no such curve, though single readings can be large or run the other way; the % refers to the polarisation; also: potency is read from the fitted curve at half-maximal effect; % of control where 0% means no effect
An asterisk follows results filed as active; ? = inconclusive; . = no result shown; [ ] = dose if it differs, or a comment. Most compounds without a hit are left out; they make up all but 0.83% or so of the library. Rule as the data show it, unless noted: active = activity change below about -65%; inconclusive = mostly about -30% to -63%; inactive = weaker than that.

SMILES | CXXC DNA block | Menin MLL FP FL | GLS inhibitor | CtBP-E1A blk | Six1-Eya2 blk | Menin MLL FP TR
CC(C)C(=O)NC(c1ccccc1)c1cc([N+](=O)[O-])c2cccnc2c1O (centres undefined) | 5.8% | 2.0 | 15.4% | -90.9* | -89.7* | 30.2%
COc1ccc(Cn2c(SCc3ccc(C(=O)NC4CCCC4)cc3)nc3cccnc32)cc1 | . | . | 12.6% | . | . | .
CC1=NN(c2nc3ccccc3[nH]2)C(=O)C1Cc1ccccc1 (centres undefined) | -8.2% | 3.2 | 0.1% | -81.3* | -90.8* | .
CCC1CN(C(=O)C2CCN(S(=O)(=O)c3c(C)noc3/C=C/c3ccc(C)cc3)CC2)c2cc(C)ccc2O1 (centres undefined) | . | . | 7.5% | . | . | .
O=C(Nc1ccc2nc3n(c(=O)c2c1)CCCC3)c1cc([N+](=O)[O-])ccc1F | 8.1% | 6.6 | -4.4% | -15.3 | -29.3 | 15.6%
O=C(Nc1nc(-c2ccncc2)cs1)c1ccco1 | 1.1% | 4.1 | 4.6% | -5.4 | -23.0 | ?
Cc1ccc(C(c2cc(Cl)c3cccnc3c2O)N2CCN(C)CC2)cc1 (centres undefined) | 9.0% | -18.6 | ? | -85.0* | ? | 41.1%
O=C(O)c1cc(O)c2c(c1)C(=O)c1cccc(O)c1C2=O | 3.0% | ? | 22.4µM* | -84.1* | -73.5* | ?
COc1ccccc1CN1C(=O)c2cccc3cccc(c23)C1=O | 5.0% | 4.7 | 7.94µM* | 15.9 | 10.7 | 0.5%
COc1ccnc2c1c(=O)n(Cc1ccccc1Cl)c(=O)n2C | 6.1% | 4.3 | 12.6µM* | . | 3.7 | 1.0%
COC(=O)c1ccc(NC(=O)CSC2=Nc3ccccc3C3CC=NN23)cc1 (centres undefined) | -10.8% | 5.3 | 14.1µM* | 3.1 | 3.8 | 4.4%
O=C(N/N=C/C(Cl)=C/c1ccc([N+](=O)[O-])cc1)C(=O)Nc1cccc(C(=O)O)c1 | 9.3% | 11.4 | 0.2% | -92.1* | ? | .
Cc1cccc(NC(=O)C2CCC(CNS(=O)(=O)c3ccc(Br)s3)CC2)c1 (centres undefined) | . | . | -3.0% | . | . | .
COc1cc(C(=O)NC(c2ccc(Cl)cc2)c2cc(Cl)c3cccnc3c2O)cc(OC)c1OC (centres undefined) | . | . | -5.2% | . | . | .
CSc1ccc(CCNC(=O)CCc2c(C)nc3cc(-c4ccccc4)nn3c2C)cc1 | . | . | -0.3% | . | . | .
Cc1ccc(NCC(=O)N=Nc2c(O)[nH]c3ccc([N+](=O)[O-])cc23)cc1 | -2.3% | 4.7 | 4.7% | 0.0 | -2.9 | .
CCOC(=O)C(Oc1ccc2c(-c3ccccc3)cc(=O)oc2c1C)c1ccccc1 (centres undefined) | 5.6% | 0.7 | -15.7% | 11.5 | 0.5 | 8.5%
O=C1C(=Cc2cn(-c3ccccc3)nc2-c2ccc(OCc3ccc(Cl)cc3)cc2)SC(=S)N1CCS(=O)(=O)O | . | . | 7.6% | ? | -66.6* | .
Cc1cccc2c1NC(C)CC2C (centres undefined) | -1.1% | -3.4 | -0.7% | -9.6 | -11.5 | 25.1µM*
CC(C)C(=O)SCCCCCCC(=O)Nc1nc(-c2ccccc2)cs1 | . | -3.5 | . | . | . | 9.6%
Cc1nc(SCC(=O)Nc2cccc(Cl)c2)n[nH]1 | 1.6% | 2.9 | 3.0% | -0.3 | -3.1 | 15.3%
CCc1ccc(CN2CCc3nc(Nc4ccccc4)ncc3C2)cc1 | . | . | 6.0% | . | . | .
CCCCNC(=O)CC1N=C2c3ccccc3N=C(SCC(=O)Nc3cccc(OC)c3)N2C1=O (centres undefined) | 4.8% | -2.1 | 7.08µM* | 3.6 | 7.2 | -4.8%
NC(COCc1ccccc1)c1csc(Nc2cc(NCCCO)ncn2)n1 (centres undefined) | . | . | 10.6% | -86.0* | -86.4* | .
Nc1nc(-c2nn(Cc3ccccc3F)c3ncccc23)ncc1C1CC1 | . | -5.4 | . | . | . | -17.5%
SMILES | CXXC DNA block | Menin MLL FP FL | GLS inhibitor | CtBP-E1A blk | Six1-Eya2 blk | Menin MLL FP TR
Cc1[nH]c2c(C)cccc2c1CCNC(=O)c1ccc2c(c1[N+](=O)[O-])C(=O)c1ccccc1C2=O | -11.9% | 18.5 | 6.3% | -91.7* | -65.3* | ?
Oc1c(C(c2ccc(Cl)cc2)N2CCCC2)cc(Cl)c2cccnc12 (centres undefined) | 20.4% | 1.8 | 10.0% | . | ? | 1.5%
CCOCCCNc1nc2c(C)cccn2c(=O)c1/C=C1\SC(=S)N(CC(C)C)C1=O | ? | ? | 9.8% | -10.6 | 4.0 | ?
CN[C@H](CC(C)C)C(=O)N[C@H]1C(=O)N[C@@H](CC(N)=O)C(=O)N[C@H]2C(=O)N[C@H]3C(=O)N[C@H](C(=O)N[C@H](C(=O)O)c4cc(O)cc(O)c4-c4cc3ccc4O)[C@H](O)c3ccc(c(Cl)c3)Oc3cc2cc(c3O[C@@H]2OC(CO)[C@@H](O)[C@H](O)[C@H]2O[C@H]2C[C@](C)(N)[C@H](O)[C@H](C)O2)Oc2ccc(cc2Cl)[C@H]1O (some centres undefined) | . | . | -7.5% | . | . | .
COc1cc2[nH]c(=O)n(CCCCCC(=O)N3CC=C(c4ccccc4)CC3)c(=O)c2cc1OC | -19.3% | -2.1 | 1.0% | -93.2* | ? | -1.8%
Cc1ccc(C(O)(C(=O)NNc2ccccn2)c2ccc(C)cc2)cc1 | -5.1% | -1.3 | 12.6µM* | 0.0 | -5.0 | -4.5%
NC(=O)C1CCN(C2=C(NS(=O)(=O)c3ccc(Br)cc3)C(=O)c3ccccc3C2=O)CC1 | -5.0% | -2.4 | 34.2% | ? | ? | -24.2%
O=C(Oc1cccc2cccnc12)c1ccco1 | -7.1% | 0.2 | 7.7% | ? | ? | 12.7%
O=S(c1cc(Cl)cc(Cl)c1O)c1cc(Cl)cc(Cl)c1O | -0.2% | -1.3 | 104.3% | -24.1 | -91.8* | ?
O=c1c2ccccc2sn1-c1ccc(S(=O)(=O)N2CCCCC2)cc1 | . | . | 94.9% | -2.3 | -4.1 | .
CCCN1C(=O)/C(=C/c2c(NCCCOCC)nc3c(C)cccn3c2=O)SC1=S | ? | ? | -10.8% | -1.0 | 4.4 | 8.91µM*
c1ccc(-c2nccc(-c3ccco3)n2)nc1 | -7.4% | -0.5 | 12.7% | -67.4* | ? | -11.1%
Cc1onc(-c2ccc(Br)cc2)c1C(=O)Nc1ccc(Br)cc1F | . | . | 5.9% | . | . | .
Cc1c(/C=N/NC(=O)c2ccc(O)cc2)c2ccccn2c1C(=O)c1ccc(F)cc1 | 20.8% | 8.7 | 4.2% | -78.3* | -70.4* | ?
CN(C)c1cc(NC(=O)CNC(C)(C)C)c(O)c2c1C[C@@H]1C[C@H]3[C@H](N(C)C)C(=O)C(C(N)=O)=C(O)[C@@]3(O)C(=O)C1=C2O | . | . | 6.31µM* | . | . | .
CC(C)(C)c1csc(N/N=C/c2cccnc2)n1 | 0.3% | -2.9 | 11.2µM* | -9.9 | -15.5 | 1.3%
c1cnc2ccc3ncccc3c2c1 | -1.4% | 3.8 | -1.4% | -2.7 | -0.5 | .
CN1CCN(C(c2ccc(C(F)(F)F)cc2)c2ccc3cccnc3c2O)CC1 (centres undefined) | -3.1% | -2.2 | -1.6% | -84.1* | ? | 5.6%
Cc1cccc(NCc2ccc(O)c3ncccc23)c1C | 176.1% | -9.5 | -24.1% | -89.3* | -73.7* | 7.8%
